G9a inh: blocks human histone lysine methyltransferase G9a. AID 504332. 350,000 compounds, 8.8% hits. Potency, µM (highest dose often 102 µM), without a hit: top-dose activity, negative = inhibition, usual class: inhibitors. G9a H3K9 monomethylation, AlphaScreen, 2 h; note: % is set by controls: 0 for no effect and ±100 for the full control effect; nearly all actives have a fitted effect of over 75% in size
Target sequence (Q96KQ7 913-1193 limits assumed): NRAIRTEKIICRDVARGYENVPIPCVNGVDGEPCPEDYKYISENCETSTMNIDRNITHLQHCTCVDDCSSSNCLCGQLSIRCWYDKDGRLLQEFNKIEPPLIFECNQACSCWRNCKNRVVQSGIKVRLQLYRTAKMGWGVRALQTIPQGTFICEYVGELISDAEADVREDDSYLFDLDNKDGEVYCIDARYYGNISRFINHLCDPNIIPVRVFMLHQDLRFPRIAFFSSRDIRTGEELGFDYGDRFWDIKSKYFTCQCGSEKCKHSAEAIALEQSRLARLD
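Enzyme 20 nM + cpd, 15 min RT; add b-H3K9 pep 500 nM / SAM 20 uM; 2 h RT; anti-H3K9me1 Ab 0.5 ug/mL + SA donor / anti-rabbit acceptor beads 20 ug/mL each, 10 min; AlphaScreen read.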
HP1b chromo inh: HP1-beta chromodomain-methylated histone interaction inhibition | AlphaScreen HP1-beta / biotin-H3K9me3 peptide binding | Potency, µM (highest dose often 114 µM), inactives show at the top dose activity change, negative = inhibition, actives largely listed as inhibitors | 390,000 compounds, 0.56% hits; note: nearly all actives have a fitted effect of over 70% in size
Target sequence (P83916 whole entry, looked up): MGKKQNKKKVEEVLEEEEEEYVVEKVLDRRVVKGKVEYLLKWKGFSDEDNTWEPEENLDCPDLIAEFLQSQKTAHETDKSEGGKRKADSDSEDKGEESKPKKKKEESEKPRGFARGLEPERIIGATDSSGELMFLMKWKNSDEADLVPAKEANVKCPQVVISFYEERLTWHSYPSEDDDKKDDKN
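AlphaScreen: HP1-beta (50 nM) preformed 30 min with biotin-H3(1-18)K9me3 peptide (50 nM) in PBS pH 7.4, 0.01% Tween-20. Compound added for 30 min at RT, then streptavidin donor/nickel chelate acceptor beads (10 ug/mL) for 30 min.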
BAZ2B inh: inhibitors of human BAZ2B bromodomain; Q9UIF8; AlphaScreen BAZ2B-H3K14Ac peptide displacement; Potency, µM (titrated, usually from 114 µM), for the others: at the highest dose activity change, negative = inhibition, actives largely listed as inhibitors; 360,000 compounds, 4.4% hits; AID 504333; note: % is set by controls: 0 for no effect and ±100 for the full control effect; nearly all actives have a fitted effect of over 60% in size
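In this displacement format the biotinylated H3(5-23) peptide acetylated at Lys14 serves as ligand at 50 nM, with BAZ2B at 50 nM in PBS pH 7.4 containing 0.01% Tween-20. Donor and acceptor beads are 10 ug/mL final.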
JMJD2A Tudor: blocks the human JMJD2A Tudor domain; O75164; AlphaScreen JMJD2A-Tudor / H3K4me3 peptide binding; Potency, µM (series often up to 114 µM), for the others: at the highest dose activity change, negative = inhibition, hits mostly inhibitors; 390,000 compounds, 4.4% hits; note: % is set by controls: 0 for no effect and ±100 for the full control effect; nearly all actives have a fitted effect of over 50% in size
PLK1 PBD block: inhibitors of human PLK1 polo-box domain binding. P53350. Plk1 PBD binding of FITC phosphopeptide, fluorescence polarization. Potency, µM, for the others: max response, negative = inhibition, usual class: inhibitors. 360,000 compounds, 2.8% hits. AID 720504; note: series mostly up to about 57 µM; % is set by controls: 0 for no effect and ±100 for the full control effect; nearly all actives have a fitted effect of over 65% in size
Sfp PPTase inh: inhibitors of Bacillus subtilis Sfp phosphopantetheinyl transferase. Biochemical Sfp PPTase activity, qHTS. 310,000 compounds, 3.5% hits. Potency, µM, without a hit: largest response in the series, negative = inhibition, most hits filed as inhibitors. Q9F4F7;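 note: the enzyme is Sfp with the accession as filed and its product quenches rhodamine fluorescence; 0% = enzyme reaction without inhibitor and -100% = no enzyme wells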
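Reaction rates are the 30-min fluorescence difference (ex 525, em 598 nm) in wells containing 15 nM Sfp, 5 uM rhodamine-CoA and 12.5 uM BHQ-2-YbbR at pH 7.6 with 10 mM MgCl2.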
* marks the source's active call; other numbers are inactive results; [ ] = remark or other dose. Hits are enriched below; roughly 12% of the tested compounds scored in any of these assays. Calls come from the whole dose curve; as a rule, active = well fitted curve in the direction sought with a large enough effect; inconclusive = small, poorly fitted or top-dose-only effect, or another doubt; inactive = no such curve, though single readings can be large; an effect the other way counts as inactive or inconclusive. Potency is the fitted concentration of half-maximal effect.

Results for CC(C)CNc1nc(C#N)nc(Nc2ccccc2)n1 ?
JMJD2A Tudor: -12.4%

Results for COCCNC(=S)NCc1cccs1 ?
G9a inh: 28.2µM*; HP1b chromo inh: 17.9%; BAZ2B inh: -5.3%; JMJD2A Tudor: -0.7%; PLK1 PBD block: -4.0%; Sfp PPTase inh: 1.9%

Results for CCCOc1ccc(-c2csc3nc[nH]c(=O)c23)cc1 ?
HP1b chromo inh: 39.3%; BAZ2B inh: -2.3%; JMJD2A Tudor: -8.5%; PLK1 PBD block: -1.7%; Sfp PPTase inh: -4.2%

How did Cc1ccc(S(=O)(=O)CC#CCOC(=O)c2ccc([N+](=O)[O-])cc2)cc1 do in these assays?
G9a inh: inconclusive; BAZ2B inh: inconclusive; Sfp PPTase inh: 50.1µM*

What do the screens show for `[O-][n+]1onc2c1CCC(=N/O)/C2=N\Nc1ccccc1`?
G9a inh: 25.1µM*; BAZ2B inh: 50.1µM*; Sfp PPTase inh: 31.6µM*

What do the screens show for `O=C(O)c1cccc(N/N=C/c2cc(Br)cc(Br)c2O)c1`?
G9a inh: inconclusive; HP1b chromo inh: -16.7%; BAZ2B inh: inconclusive; JMJD2A Tudor: inconclusive; PLK1 PBD block: 23.8µM*; Sfp PPTase inh: 8.9%

Results for CN(C)S(=O)(=O)c1cc(NC(=O)CN2CCc3ccccc32)ccc1Cl ?
G9a inh: 15.8µM*; HP1b chromo inh: 0.8%; BAZ2B inh: -14.7%; JMJD2A Tudor: -17.4%; PLK1 PBD block: -10.4%; Sfp PPTase inh: -26.8%

How did CCc1ccc(CN(Cc2cn[nH]c2-c2ccc(OC)cc2)C(=O)Nc2ccc(Br)cc2)cc1 do in these assays?
G9a inh: -0.8%[59 µM]; HP1b chromo inh: 45.8%; BAZ2B inh: -2.6%; JMJD2A Tudor: -2.6%

Results for Cc1ccc(C(=O)NC2(C(F)(F)F)N=C3SCCN3C2=O)cc1 (stereo not given) ?
G9a inh: 1.1%[12.7 µM]; HP1b chromo inh: 24.0%; BAZ2B inh: -2.2%; JMJD2A Tudor: -0.3%; PLK1 PBD block: 2.8%; Sfp PPTase inh: 12.3%

What do the screens show for `O=C(O)c1ccc(OCCCCCCOC2CCCCO2)cc1` (stereo not given)?
G9a inh: 12.8%; HP1b chromo inh: 12.1%; BAZ2B inh: -2.4%; JMJD2A Tudor: inconclusive; PLK1 PBD block: 26.7µM*; Sfp PPTase inh: 15.8%

Results for COc1ccc(C(=O)NC2CCc3ccccc32)cc1OC1CCN(C(C)C)CC1 (stereo not given) ?
G9a inh: 39.9%; HP1b chromo inh: 36.8%; BAZ2B inh: -9.8%; JMJD2A Tudor: 0.0%; PLK1 PBD block: 1.8%; Sfp PPTase inh: 13.2%

What do the screens show for `CCOC(=O)c1cnc2c(cnn2C)c1NCCC#N`?
G9a inh: -29.4%[12.7 µM]; HP1b chromo inh: 16.1%; BAZ2B inh: 4.6%; JMJD2A Tudor: -3.6%; PLK1 PBD block: 2.0%; Sfp PPTase inh: -3.4%

How did O=C(NCc1cccs1)c1cc(S(=O)(=O)N2CCOCC2)c(Cl)cc1Cl do in these assays?
G9a inh: 7.4%; HP1b chromo inh: 21.3%; BAZ2B inh: -7.1%; JMJD2A Tudor: -23.7%; PLK1 PBD block: -0.3%; Sfp PPTase inh: 10.8%

What do the screens show for `O=C(Nc1cccnc1)C(Cc1ccccc1)n1cccc1` (stereo not given)?
G9a inh: 50.1µM*; HP1b chromo inh: 0.8%; BAZ2B inh: inconclusive; JMJD2A Tudor: -17.7%; PLK1 PBD block: -15.8%; Sfp PPTase inh: -12.8%

What do the screens show for `CO[C@]1(NC(=O)Cc2cccs2)C(=O)N2C(C(=O)O)=C(COC(N)=O)CS[C@H]21`?
G9a inh: -4.0%[21.5 µM]; Sfp PPTase inh: 4.9%
